Structures are written as SMILES. The panel holds about 83,000 compounds, 20% with a hit somewhere; the sample as a whole holds those more often.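 Interpretation: 100, growth as untreated; towards 0, rising growth inhibition; 0, no net growth; 0 to -100, cell death. Compounds scoring below 10 were considered active.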 A number with no mark means an inactive call. Activity calls are given as the source filed them.

Among the test systems are NCI-H23 lung; NCI-H226 lung; NCI-H322M lung; HOP-62 NSCLC; NCI-H460 lung; HOP-92 NSCLC; NCI-H522 lung; A549/ATCC NSCLC; 786-0 renal; COLO 205 colon; DU-145 prostate; K-562 leukemia; MALME-3M melanoma; MDA-MB-231 breast; RXF 393 renal; SF-268 CNS; SF-295 CNS; SF-539 CNS; UACC-257 melanoma; M14 melanoma.
Common to all, as to assay: NCI-60 one-dose screen, 48 h (100 = growth as untreated, 0 = no growth, -100 = all killed)
Settings in all cases: 10 µM unless noted

As to `CC(=O)c1c(C)c2cnc(Nc3ccc(N4CCNCC4)cn3)nc2n(C2CCCC2)c1=O`, the growth with NCI-H23 lung is 50.9%; in the assay with NCI-H226 lung it was 52.7%; with NCI-H322M lung, 31.9%; with HOP-62 NSCLC, 42%; in the assay with NCI-H460 lung, 14.1%; with HOP-92 NSCLC, 66%. Also, the growth in the assay on NCI-H522 lung is -76.7% (active); in the assay on A549/ATCC NSCLC, 22.6%; in the assay on 786-0 renal it was 24.9%; with COLO 205 colon, 18.5%; in the assay with DU-145 prostate, 39.1%; with K-562 leukemia it was 6.83% (active). For the same compound, the growth was 2.27% (active) in the assay with MALME-3M melanoma; 36.5% in the assay on MDA-MB-231 breast; -0.541% (active) in the assay on RXF 393 renal; 46.7% in the assay on SF-268 CNS; 70.3% with SF-295 CNS; 27.4% in the assay on SF-539 CNS. The growth in the assay with UACC-257 melanoma is -11.7% (active); in the assay on M14 melanoma, 29.2%.

As for `COC(=O)[C@H](C)NC(=O)[C@@H](OC)[C@@H]1Cc2cc3cc(OC4CC(OC5CC(O)C(O)C(C)O5)C(O)C(C)O4)c(C)c(O)c3c(O)c2C(=O)[C@H]1OC1CC(OC2CC(OC3CC(C)(O)C(O)C(C)O3)C(O)C(C)O2)C(O)C(C)O1` (stereo not given in full), the growth with NCI-H23 lung is -31.1% (active); with NCI-H226 lung, -21.5% (active); in the assay with NCI-H322M lung, 11.4%; in the assay on HOP-62 NSCLC, 13%; in the assay with NCI-H460 lung, 7.28% (active); in the assay on HOP-92 NSCLC, 3.12% (active). For the same compound, the growth with NCI-H522 lung was -26% (active); in the assay on A549/ATCC NSCLC, 7.05% (active); with 786-0 renal, -4.86% (active); in the assay on COLO 205 colon it was -20.5% (active); in the assay with DU-145 prostate, 13.2%; with K-562 leukemia it was 7.1% (active). Further, the growth in the assay with MALME-3M melanoma was -49.3% (active); in the assay with MDA-MB-231 breast, 18.4%; in the assay on RXF 393 renal, -70.3% (active); in the assay with SF-268 CNS, 14.1%; in the assay with SF-295 CNS it was 3.96% (active); in the assay with SF-539 CNS it was -33.2% (active). Also, the growth is -0.386% (active) in the assay on UACC-257 melanoma and -23.9% (active) in the assay on M14 melanoma.

As to `CCc1cnn2c(NCc3ccc[n+]([O-])c3)cc(N3CCCC[C@H]3CCO)nc12`, the growth in the assay with NCI-H23 lung is -23.3% (active); with NCI-H226 lung, -6.42% (active); in the assay on NCI-H322M lung, -0.876% (active); in the assay on HOP-62 NSCLC, -33.2% (active); with NCI-H460 lung it was 1.82% (active); in the assay with HOP-92 NSCLC, -20.2% (active). In addition, the growth with NCI-H522 lung is -42.2% (active); in the assay on A549/ATCC NSCLC, -13.4% (active); in the assay with 786-0 renal, 7.96% (active); in the assay with COLO 205 colon, -62.5% (active); in the assay on DU-145 prostate, 5.68% (active); in the assay on K-562 leukemia it was 1.85% (active). Besides, the growth in the assay on MALME-3M melanoma was -46.3% (active); with MDA-MB-231 breast, 2.67% (active); in the assay on RXF 393 renal, -64.6% (active); in the assay on SF-268 CNS, 3.65% (active); in the assay with SF-295 CNS, 3.11% (active); with SF-539 CNS it was -48.1% (active). Further, the growth is -42.4% (active) in the assay on UACC-257 melanoma and -42.5% (active) with M14 melanoma.

For `COc1cc2c(cc1OCCCN1Cc3ccc(OCCCCC(=O)N4CCC(CCN5CCCC5)CC4)cc3C1)N=C(N)C21CCCC1`, the growth is 84.5% with NCI-H23 lung; 106% with NCI-H226 lung; 107% in the assay on NCI-H322M lung; 79.9% with HOP-62 NSCLC; 102% with NCI-H460 lung; 78.7% in the assay with HOP-92 NSCLC. The growth in the assay with NCI-H522 lung was 50.7%; in the assay with A549/ATCC NSCLC it was 85%; in the assay with 786-0 renal, 85.4%; in the assay with COLO 205 colon it was 42.4%; in the assay with DU-145 prostate, 95.2%; in the assay with K-562 leukemia, 4.85% (active). Moreover, the growth was 44% in the assay on MALME-3M melanoma; 87.1% in the assay with MDA-MB-231 breast; 90.2% with RXF 393 renal; 85.8% with SF-268 CNS; 101% in the assay on SF-295 CNS; 54.7% with SF-539 CNS. Also, the growth is 85.1% with UACC-257 melanoma and 58.2% with M14 melanoma.

In the case of `CNC(=O)c1cc(COc2nnc(Nc3ccc(Cl)cc3)c3ccoc23)ccn1`, the growth is 62.2% in the assay with NCI-H23 lung; 21.3% in the assay with NCI-H226 lung; 45.4% with NCI-H322M lung; -75.2% (active) with HOP-62 NSCLC; 31.2% in the assay on NCI-H460 lung; -5.53% (active) in the assay with HOP-92 NSCLC. Moreover, the growth in the assay with NCI-H522 lung was 10.4%; in the assay on A549/ATCC NSCLC, 35.3%; in the assay on 786-0 renal, -27.1% (active); in the assay with COLO 205 colon, 72.4%; in the assay with DU-145 prostate, 31.9%; in the assay with K-562 leukemia, 69.7%. In addition, the growth with MALME-3M melanoma was 22.4%; with MDA-MB-231 breast, 18.5%; in the assay with RXF 393 renal it was 43.1%; in the assay with SF-268 CNS, 14.2%; in the assay on SF-295 CNS, 10.4%; in the assay with SF-539 CNS, -65.6% (active). The values for the growth in the assay with UACC-257 melanoma and in the assay with M14 melanoma were 33.3% and 78.9%, respectively.

For `CCc1nc(C(N)=O)c(Nc2ccc(N3CCC(N4CCN(C)CC4)CC3)c(OC)c2)nc1NC1CCOCC1`, the growth with NCI-H23 lung is 32.5%; in the assay on NCI-H226 lung, 38.2%; in the assay with NCI-H322M lung it was 43.3%; in the assay on HOP-62 NSCLC it was 16.9%; in the assay with NCI-H460 lung, 17.2%; in the assay with HOP-92 NSCLC it was -25.2% (active). Further, the growth is 1.52% (active) in the assay on NCI-H522 lung; 12.4% in the assay on A549/ATCC NSCLC; 10.2% in the assay with 786-0 renal; -46.5% (active) with COLO 205 colon; 45.1% with DU-145 prostate; 16.1% in the assay with K-562 leukemia. The growth with MALME-3M melanoma was 52.4%; in the assay with MDA-MB-231 breast, 20.3%; in the assay on RXF 393 renal, -92.9% (active); in the assay on SF-268 CNS, 38.3%; in the assay with SF-295 CNS, 12.8%; in the assay with SF-539 CNS, -78.3% (active). In addition, the growth was 40.5% with UACC-257 melanoma and 15.2% in the assay on M14 melanoma.

As to `CNC(=O)c1ccc(Nc2ncc(C(F)(F)F)c(NCc3nccnc3N(C)S(C)(=O)=O)n2)cc1`, the growth with NCI-H23 lung was -16.8% (active); with NCI-H226 lung it was 2.77% (active); in the assay with NCI-H322M lung, 1.99% (active); with HOP-62 NSCLC, -23.5% (active); with NCI-H460 lung, 0.647% (active); in the assay with HOP-92 NSCLC, -13.6% (active). The growth with NCI-H522 lung was -25.2% (active); in the assay with A549/ATCC NSCLC, -14.4% (active); in the assay with 786-0 renal it was 8.71% (active); with COLO 205 colon, -66.2% (active); in the assay on DU-145 prostate it was 7.63% (active); in the assay on K-562 leukemia, 10.6%. The growth in the assay on MALME-3M melanoma is -1.87% (active); with MDA-MB-231 breast, 3.13% (active); in the assay on RXF 393 renal, -51.1% (active); in the assay with SF-268 CNS, 2.86% (active); in the assay with SF-295 CNS it was 5.63% (active); in the assay on SF-539 CNS, -42.7% (active). Also, the growth with UACC-257 melanoma was -21.5% (active); in the assay on M14 melanoma, 8.04% (active).

Consider `COc1cc2nc(Nc3cccc(Cl)c3)nc(N)c2cc1OC`, for which the growth in the assay with NCI-H23 lung was 88.2%; in the assay on NCI-H226 lung, 90.3%; in the assay on NCI-H322M lung it was 89.7%; in the assay on HOP-62 NSCLC it was 106%; in the assay on NCI-H460 lung, 66.9%; with HOP-92 NSCLC it was 40.6%. Besides, the growth with NCI-H522 lung is 101%; in the assay on A549/ATCC NSCLC, 73.4%; with 786-0 renal, 62%; in the assay with COLO 205 colon, -60.1% (active); with DU-145 prostate, 32.3%; in the assay on K-562 leukemia, 24%. Further, the growth in the assay with MALME-3M melanoma is 107%; in the assay on MDA-MB-231 breast, 60.3%; in the assay on RXF 393 renal, 45.4%; with SF-268 CNS, 77.1%; in the assay on SF-295 CNS it was 108%; in the assay on SF-539 CNS, 90.3%. The growth was 90.3% in the assay with UACC-257 melanoma and 78.4% in the assay with M14 melanoma.

Source of the values: PubChem BioAssay (NCI).
